The list is not random: actives were taken first. Their share in the collection is about 3.5%.
Platelet DG rel = modulates dense granule release in human platelets. inhibition, %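 (compounds screened at 7.5 µM in platelet-rich plasma)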. human platelet-rich plasma, SFLLRN dense granule ATP release, luminescence. 300,000 compounds, 0.22% hits;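 active means mean replicate score, as percent of positive control, at or above 50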
PPC-1+TRAIL kill = compounds killing PPC-1 cancer cells with TRAIL present (potentiator screen, no TRAIL-free arm); PPC-1 cells + TRAIL, ATPLite viability luminescence; cell killing (% activity), % at 4 µM or 5 µM; 220,000 compounds, 0.41% hits;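 active means cell killing above 50% in the first pass at 4 µM, then a duplicate retest at 5 µM averaging 50% or more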;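 further: plate controls were cells with TRAIL plus DMSO for no effect and medium-only wells lacking cells for full effect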
C8 TRAIL sens = caspase-8 TRAIL sensitization; NB7+C8 cells + TRAIL, ATPlite viability luminescence; inhibition (viability loss, TRAIL sensitization), % at 10 µM; 360,000 compounds, 1% hits;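 active means compounds causing at least 50% loss of cell viability in the single-dose screen, relative to plate controls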
TROY NFkB inh = blocks TROY-dependent signaling in reporter cells | 360,000 compounds, 0.98% hits | AID 1347056 | inhibition, % at 10 µM | Q293 LMP1-TROYcd NF-kB luciferase reporter, 4 h;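 active means compounds whose plate-normalised and pattern-corrected inhibition of the luciferase reporter signal at the single screening dose is 50% or more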
TWEAK Fn14 block = blocks TWEAK-Fn14 interaction in a reporter cell assay. 360,000 compounds, 2% hits. TWEAK-stimulated Fn14 reporter cells, luciferase luminescence, 8 h. inhibition, % at 10 µM; in the data active means inhibition above about 50%
HSP90 refold inh = inhibitors of HSP90 luciferase refolding in rabbit reticulocyte lysate; luciferase refolding luminescence, 3 h; inhibition, % at 5.6 µM; 290,000 compounds, 0.91% hits; AID 1789;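 active means inhibition above the screen-wide mean plus 3 SD, computed separately per campaign, cut at about 16% in these data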;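 further: 0% = DMSO wells and 100% = 60 µM geldanamycin wells; inhibitors lower the luminescence because luciferase stays unfolded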
The depositor's hits bear a star; nt = no result given.

SMILES	Platelet DG rel	PPC-1+TRAIL kill	C8 TRAIL sens	TROY NFkB inh	TWEAK Fn14 block	HSP90 refold inh
FC(F)(F)c1cc(-c2ccccc2)nc(N2CCCCCC2)n1	21.2	-3.1	3.7	-12.0	8.4	2.8
CCn1c(N)c(C(=O)NCC2CCCO2)sc1=S (stereo not given)	4.3	5.8	-7.2	nt	84.9*	-2.6
Clc1ccccc1NN=Cc1ccccn1	nt	nt	12.9	-69.0	-22.2	nt
O=c1c2c3c(sc2nc2n1N=C(c1cccs1)CS2)CCCC3	3.6	77.8*	67.2*	14.2	-11.9	5.1
CCOC(=O)c1cccc(N2C(N)=NC(N)=NC2(C)C)c1	-1.8	15.4	66.7*	7.0	0.0	0.8
O=c1oc(-c2cccs2)nc2sc3c(c12)CCCC3	-8.2	-8.9	-4.1	-38.2	41.8	0.3
CCN(CC)Cc1c(O)ccc2c1O/C(=C\C=C\c1ccccc1)C2=O	0.9	28.3	5.2	-8.9	62.6*	2.1
Cc1cc(C(=O)NC2CCCN(Cc3ccccc3F)C2)n[nH]1 (stereo not given)	4.0	nt	-4.4	-4.2	0.5	-2.5
COC(=O)Cc1ccc(NC(=S)N2CCN(c3cc(Cl)ccc3C)CC2)cc1	-10.8	19.4	22.0	36.3	56.3*	-3.1
O=C(CCl)N1c2ccccc2Oc2ccc3ccccc3c21	nt	nt	27.2	73.5*	69.1*	nt
Nc1nccc(-c2ccc(-n3cnc4ccccc43)cc2)n1	10.7	-1.0	-0.4	25.9	52.8*	0.2
C/C(=N\Nc1ccccc1[N+](=O)[O-])c1ccccc1O	-2.5	nt	-2.3	40.5	-30.6	-4.8
N/C(=N\OC(=O)c1cccc2ccccc12)c1ccccn1	14.7	30.8	55.7*	0.0	32.1	14.8
CC1(Cc2ccc(C(F)(F)F)o2)C(=O)Nc2ccc(-c3cccc(C(F)(F)F)c3)cc21 (stereo not given)	nt	nt	5.0	3.7	2.8	nt
Cc1ccc(NC(=O)C2CCN(c3ncnc4sc(C)c(C)c34)CC2)cc1S(=O)(=O)N(C)C	-34.5	nt	23.2	51.0*	55.0*	nt
CCCCN(C)C(=O)c1sc(=O)n(Cc2c(C)noc2C)c1C	nt	nt	-2.9	-5.3	-6.1	nt
O=C1C(=O)c2c(ccc3ccccc23)-c2ccccc21	nt	nt	67.0*	43.2	101.3*	nt
C[C@@H]1CN([C@@H](C)CO)C(=O)Cc2cc(NC(=O)Nc3ccc(F)cc3)ccc2O[C@@H]1CN(C)Cc1ccc(Cl)c(Cl)c1	nt	nt	-7.5	20.9	60.5*	nt
N#C/C(=N\Nc1cccc([N+](=O)[O-])c1)C(=O)c1ccc(Br)cc1	1.8	9.7	41.3	32.9	52.3*	-5.9
O=C(C[C@H]1CC[C@@H]2[C@H](COC[C@H](O)CN2C(=O)c2cnccn2)O1)NCc1ccc(Cl)cc1	nt	nt	-4.5	nt	nt	nt
Cc1oc(S(=O)(=O)N(C)C)cc1C(=O)Nc1ccc(F)cc1	-1.5	-15.0	-2.7	-34.5	2.7	1.7
CN1CCN(c2ncnc3c2ncn3[C@H]2CN(Cc3cccs3)C[C@@H](CO)O2)CC1	nt	nt	-4.0	12.0	1.4	nt
COc1cc(-c2noc(C)c2-c2ccc3[nH]ccc3c2)cc(OC)c1OC	-0.2	nt	6.1	11.8	55.9*	-3.1
Cc1nnc(SCC(=O)NC2CC2)n1CC1CCCO1 (stereo not given)	2.5	-10.2	2.6	5.3	1.3	-1.3
O=C(COC(=O)CC1CC2CCC1C2)Nc1ccc(Cl)c(S(=O)(=O)N2CCOCC2)c1 (stereo not given)	nt	nt	-20.0	8.2	-2.6	nt
SMILES	Platelet DG rel	PPC-1+TRAIL kill	C8 TRAIL sens	TROY NFkB inh	TWEAK Fn14 block	HSP90 refold inh
O=C(/C=C/c1ccc(Cl)c([N+](=O)[O-])c1)Nc1cccc(NC(=O)c2ccco2)c1	-1.6	33.4	18.3	41.2	54.6*	-4.7
CN(C)c1ccc(/C=C/c2cc[n+](C)cc2)cc1	1.7	9.1	9.4	0.5	2.2	2.0
CSc1cccc(CNC(=O)C2CCC(=O)N(CCCN3CCCC3=O)C2)c1 (stereo not given)	1.1	nt	-2.3	-28.7	-6.6	-2.0
COc1cc(NC(=O)c2ccccc2)c(OC)cc1Cl	-22.2	0.1	10.6	5.8	10.8	-1.6
C#Cc1ccc([C@H]2C=C(C(=O)Nc3ccccc3)O[C@@H](OCc3ccc(CO)cc3)C2)cc1	0.3	13.4	88.6*	-26.8	-10.2	nt
Cc1ccc(CCNC(=O)C2CCCN(S(C)(=O)=O)C2)cc1 (stereo not given)	0.6	nt	-4.3	-5.1	17.9	2.5
Cc1oc2cc(O)ccc2c(=O)c1Oc1ccccc1	5.8	-3.4	0.9	15.5	-4.3	-0.9
Oc1ccc(C[C@H]2CN([C@@H](Cc3cccc(O)c3)CN3CCC[C@@H]3CN3C(=S)NC[C@@H]3Cc3ccccc3)C(=S)N2CC2CCCCC2)cc1	nt	nt	3.4	17.1	55.5*	nt
Cn1c(=O)n(CCc2ccccc2)c(=O)c2c1nc1n2CCCN1Cc1ccccc1	-0.4	19.4	24.6	29.4	52.0*	5.3
O=C(c1ccc(Br)c(S(=O)(=O)N2CCOCC2)c1)N1CCN(C/C=C/c2ccccc2)CC1	nt	nt	4.1	13.2	9.7	nt
CC(NS(C)(=O)=O)C(c1cccs1)N1CCN(Cc2ccccc2)CC1 (stereo not given)	65.3*	29.1	-0.4	-0.8	-0.7	-6.4
COc1cc(OC)c(C(=O)/C=C/c2ccccc2)c(O)c1O	1.8	13.8	11.8	19.1	63.9*	nt
O=C(CN(C1CCCCC1)S(=O)(=O)c1ccc(F)cc1)NCC1CCCO1 (stereo not given)	nt	nt	94.5*	1.7	47.3	nt
CCCCCCNC(=O)O[C@H]1Cn2c(=O)ccc(=O)n2[C@@H]2CN(S(=O)(=O)c3ccc(C)cc3)C[C@]12O	nt	nt	27.7	12.9	89.1*	nt
O=C(COc1ccc(Cl)cc1Cl)Nc1ccccn1	nt	22.7	94.5*	88.8*	107.8*	86.9*
COC(=O)N=Nc1c(O)[nH]c2ccc(Br)cc12	4.3	-9.9	-29.9	2.3	-24.2	-1.8
O=C(NC(=S)Nc1ccc(CN2CCOCC2)cc1)c1ccc([N+](=O)[O-])cc1	8.4	-1.8	6.8	3.5	5.3	0.0
CC/C(=N\Nc1ccccc1[N+](=O)[O-])c1ccc(O)cc1	6.8	-1.9	-3.9	52.6*	4.5	5.5
OC(Cc1ccncc1)c1ccccc1Cl (stereo not given)	nt	nt	2.0	7.5	-4.6	nt
CCc1nc2ccc(C(=O)NCCCN3CCCC3=O)cn2c1N(C)C(=O)COc1ccccc1	nt	nt	4.9	-2.5	1.6	nt
O=C(NNC(=O)c1ccccc1-n1cccc1)c1ccc(Cl)cc1	4.3	20.4	-13.5	-13.3	83.2*	-4.7
CCO[C@H]1OC(C(N)=O)=C[C@@H](C(C)(C)C)[C@@H]1CCCO	-2.3	nt	11.4	-18.6	53.5*	nt
CC(C)CC(=O)Nc1cccc(-c2cn3ccsc3n2)c1	0.6	33.5	10.8	-5.8	-22.2	-1.6

High-throughput results: PubChem BioAssay, several laboratories
